# This is a sample that favours compounds with a hit; in the whole collection about 18% have one here.
# RORgamma inh: qHTS for inhibitors of ROR gamma transcriptional activity | Nuclear receptor ROR-gamma (Mus musculus), P51450 | Drosophila S2 Gal4-RORgamma UAS-luciferase reporter, 20 h | Potency, µM (highest dose often 53.6 µM), for the others: at the top dose activity change, negative = inhibition, usual class: inhibitors | actives 5.4% (n = 310,000) | AID 2551, 2010; also: potency is read from the fitted curve at half-maximal effect; nearly all actives have a fitted effect of over 60% in size
# Target sequence (P51450 whole entry, looked up, the tested form may be a part): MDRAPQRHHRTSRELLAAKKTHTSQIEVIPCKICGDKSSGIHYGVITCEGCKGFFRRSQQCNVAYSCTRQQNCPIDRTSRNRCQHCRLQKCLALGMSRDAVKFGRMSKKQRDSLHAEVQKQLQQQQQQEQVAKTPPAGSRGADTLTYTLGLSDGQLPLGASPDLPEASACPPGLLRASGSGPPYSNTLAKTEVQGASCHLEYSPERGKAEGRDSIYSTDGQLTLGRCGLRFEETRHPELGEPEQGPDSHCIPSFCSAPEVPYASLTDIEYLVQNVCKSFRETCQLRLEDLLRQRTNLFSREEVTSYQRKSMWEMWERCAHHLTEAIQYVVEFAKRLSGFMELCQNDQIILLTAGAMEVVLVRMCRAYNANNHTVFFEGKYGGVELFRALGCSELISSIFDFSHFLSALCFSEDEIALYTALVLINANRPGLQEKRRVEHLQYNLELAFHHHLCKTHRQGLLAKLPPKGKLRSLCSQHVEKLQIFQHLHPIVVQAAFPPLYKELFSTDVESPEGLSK
#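 Drosophila Schneider cells stably carrying a metallothionein-driven Gal4 DBD–ROR gamma fusion and a UAS-Photinus luciferase reporter were exposed to compound for 1 hr, then induced with copper sulfate (700 uM final) for 20 hr at ambient temperature before luminescence reading.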
# IL-1B inflam inh: qHTS for Inhibitors of Inflammasome Signaling: IL-1-beta AlphaLISA Primary Screen. actives 4.7% (n = 360,000). AID 743279, 2014. THP-1 LPS/ATP IL-1B secretion, AlphaLISA, 16 h; active compounds read low. activity change, % at 57.5 µM; in the data active = activity change below about -50%; inconclusive = mostly about -30% to -49%
#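 THP-1 cells pretreated 1 hr with compounds (up to 57.5 uM final), then stimulated with LPS (250 ng/mL final) plus ATP (1.25 mM final); secreted IL-1B measured by AlphaLISA after 16 hr, decreased signal indicating inhibition.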
# LDHA inh: qHTS assay for inhibitors of human lactate dehydrogenase. actives 0.15% (n = 480,000). AID 1347041, 2019. L-lactate dehydrogenase A chain (Homo sapiens), P00338. purified LDHA, NADH/diaphorase-resazurin fluorescence; active compounds read low. activity change, % (values are at about 110 or 230 µM); in the data active = activity change below about -30%; inconclusive = mostly about -25% to -30%;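 also: plate controls were DMSO wells for no effect and wells without enzyme for full effect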
#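 Remaining NADH was detected by diaphorase (0.133 mg/mL) converting 37 µM resazurin to fluorescent resorufin, read at 0 and 20 minutes. The preceding 5-minute room-temperature reaction used 2 nM LDHA, 0.2 mM sodium pyruvate and 0.06 mM NADH at pH 7.4.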
# TDP1 cell CPT: qHTS for Inhibitors of human tyrosyl-DNA phosphodiesterase 1 (TDP1): qHTS in cells in presence of CPT. chicken DT40 Tdp1-/-;hTDP1 cells + 20 nM CPT, ATP luminescence, 48 h. actives 12% (n = 420,000). Potency, µM (titrated, usually from 46.2 µM), for the others: at the top dose activity change, negative = growth inhibition, hits mostly inhibitors. AID 686979, 2013; also: potency is read from the fitted curve at half-maximal effect; nearly all actives have a fitted effect of over 55% in size
#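 Cell growth measured by CellTiter-Glo luminescence after a minimum 48 h, 37 C compound exposure with 20 nM CPT in Tdp1-knockout DT40 cells stably expressing hTDP1, seeded 400/well; qHTS titration format.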
# Gal4-VP16 FLuc: VP16 counterscreen qHTS for inhibitors of ROR gamma transcriptional activity; Drosophila S2 Gal4-VP16 UAS-luciferase, luminescence, 20 h; actives 3.5% (n = 310,000); Potency, µM (top dose mostly 53.6 µM), for the others: at the highest dose activity, negative = inhibition, actives largely listed as inhibitors;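 also: Gal4-VP16 expression switched on by copper sulfate through the metallothionein promoter; potency is read from the fitted curve at half-maximal effect; nearly all actives have a fitted effect of over 50% in size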
# TDP1 cell noCPT: qHTS for Inhibitors of human tyrosyl-DNA phosphodiesterase 1 (TDP1): qHTS in cells in absence of CPT. Potency, µM (titrated, usually from 46.2 µM), for inactives: at the highest dose activity change, negative = growth inhibition, usual class: inhibitors. actives 15% (n = 420,000). DT40 Tdp1-/- hTDP1 cells, no CPT, ATP luminescence, 48 h; also: potency is read from the fitted curve at half-maximal effect; nearly all actives have a fitted effect of over 55% in size
#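 A cellular qHTS used chicken DT40 cells lacking endogenous Tdp1 but carrying stably transfected human TDP1. Compounds were applied without camptothecin, and cell growth kinetics were judged by ATP-dependent luminescence after ≥48 hr.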
# Starred values were filed as active, the others as inactive; ? = inconclusive; / = not tested or not shown; ! = a repeat was not active; [ ] = remark or other dose. Unless noted, calls follow the shape of the dose curve; as a rule, active = well fitted curve in the direction sought with a large enough effect; inconclusive = small, poorly fitted or top-dose-only effect, or another doubt; inactive = no such curve, though single readings can be large; an effect the other way counts as inactive or inconclusive. Unless noted, % is scaled to controls: 0 for no effect and ±100 for the full control effect.
SMILES,RORgamma inh,IL-1B inflam inh,LDHA inh,TDP1 cell CPT,Gal4-VP16 FLuc,TDP1 cell noCPT
Cc1ccc(C(=O)NCC(=O)N2CCN(c3ccccc3O)CC2)s1,/,-17,3,-3%,/,2.9µM*
COc1ccc2nc(NC(=O)c3cc(-c4ccc(C)c(C)c4)on3)sc2c1,/,/,-2,/,/,/
C(=N\Nc1nc2ccccc2[nH]1)/c1ccc2c(c1)OCCO2,5.6µM*,41,-23,?,?,?
O=C(Nc1ccc(Cl)cc1C(=O)NCc1cccnc1)c1ccc(Cl)cc1Cl,?,0,0,?,-1%,18µM*
Cc1occc1C(=O)Nc1nnc(C(F)(F)F)s1,33%,15,3,-18%,0%,-23%
O=C(OCc1ccccc1)N1CCC2CC1c1ccc(-c3cccc(F)c3)cc12 (stereo not drawn),/,3,-9,?,/,?
CC(C)c1ccc(NC(=O)c2ccc(F)c(S(=O)(=O)N3CCCCCC3)c2)cc1,/,/,-4,?,/,?
CC(C)Nc1ccc(C(CC(N)=O)NC(=O)Cc2ccc(Br)cc2)cc1[N+](=O)[O-] (stereo not drawn),29%,-9,-2,13µM*,0%,21µM*
CCCNc1c(NC(=O)Nc2ccccc2OCC)c(=O)oc2ccccc12,/,/,-30*,/,/,/
O=C(O)c1ccc(S(=O)(=O)NCc2ccco2)cc1,/,/,-1,/,/,/
CC(C)(C)C1CCC(OC(=O)C[N+]2(C)CCCCC2)CC1 (stereo not drawn),0%,-6,-7,?,-1%,10µM*
Cc1ccnc(Nc2nc(-c3sc(C)nc3C)cs2)c1,/,-100*,-12,15µM*,/,?
COc1cccc(NC(=O)c2oc3ccccc3c2NC(=O)c2ccccc2C)c1,/,/,-4,10µM*,/,?
Cc1cc(-n2c(SCc3ccccc3F)nc3[nH]ncc3c2=O)ccc1Cl,/,/,-10,?,/,16µM*
COc1cc(NC(=S)N2CCN(C/C=C/c3ccccc3)CC2)cc(OC)c1,11µM*,-22,-5,-30%,?,?
COC(=O)c1ccccc1NC(=O)N1CCN(c2ccc(=O)n(-c3ccc(C)cc3)n2)CC1,/,/,-1,/,/,/
Cc1[nH]n(-c2ccccc2)c(=O)c1C=NC1CCCCCC1,34%,-17,0,-27%,-1%,?
CCN(Cc1ccccc1)Cc1c(O)ccc2oc(C)c(C(=O)Nc3ccc(C)cc3C)c12,/,/,0,7.3µM*,/,7.3µM*
CCCNc1nc(N(C)C)nc(-n2cnc(SCC(=O)OCC)n2)n1,/,/,-6,/,/,/
CC1CCCC(NC(=O)COC(=O)c2ccc(N(C)C)cc2)C1C (stereo not drawn),1%,-8,0,?,2%,-25%
Cc1cc(NC(=O)COC(=O)c2nc(-c3ccccc3)oc2C)ccc1N1CCCC1,/,/,1,/,/,/
CN(C)S(=O)(=O)c1ccc(C(=O)NCCc2ccco2)cc1,33%,-4,-2,-8%,?,23µM*
COc1ccc(-c2coc3c(C(=O)NCCN(C)C)cccc23)c(C)c1,/,-21,-3,?,/,?
CCOC(=O)CNC(=O)CSc1nc(-c2ccc(C)cc2)ns1,-18%,-152*,-7,-6%,-3%,-20%
CCc1c(C)nc(SCc2nc(-c3cccc(C)c3)oc2C)[nH]c1=O,/,/,-1,/,/,/
SMILES,RORgamma inh,IL-1B inflam inh,LDHA inh,TDP1 cell CPT,Gal4-VP16 FLuc,TDP1 cell noCPT
COc1ccc(C2SCCN2S(=O)(=O)c2cccc(C)c2)cc1Br (stereo not drawn),/,/,7,/,/,/
Cn1c(=O)c2c(-c3ccccc3)n(-c3cccc(Br)c3)cc2n(C)c1=O,/,34,-5,9.2µM*,/,8.2µM*
COc1cccc(NS(=O)(=O)c2ccc(-n3cccn3)cc2)c1,18%,-16,-8,?,?,5.8µM*
CC(C)(C)NC(=O)CN(Cc1cccs1)C(=O)CCN1CCc2ccccc21,12%,7,1,?,6%,-21%
S=C1NC[C@H](c2ccccc2)N1CCCCC1CCCCC1,0.45µM*,21,-2,?,3.2µM*,?
O=C(CN1C(=O)NC2(CCCC2)C1=O)Nc1cc(C(F)(F)F)ccc1N1CCCCC1,/,-72*,-1,?,/,-20%
CC(C)N(C(=O)CSc1nc2ccccc2n1Cc1ccc(F)cc1)C(C)C,?,-62*,7,23µM*,?,?
CCc1ccc(-c2cc3c(N4CCN(c5ccccc5)CC4)nccn3n2)cc1,/,/,-5,?,/,21µM*
Cc1cnc(NC(=O)C(C)(C)Oc2ccc(Cl)cc2)s1,/,/,-10,/,/,/
Cc1ccc(CNS(=O)(=O)c2ccc3c(c2)CC(C)N3C(=O)C2CCC2)cc1 (stereo not drawn),/,/,1,?,/,21µM*
CCNc1nc(NCc2ccccc2)nc(SCC(N)=O)n1,-4%,10,-11,1%,21%[10 µM],?
O=C(N/N=C/c1cc([N+](=O)[O-])ccc1O)c1ccc2c(c1)OCCO2,0.63µM*,18,6,2.1µM*,1.4µM*,1.5µM*
CC(NC(=O)CSc1ccc2c(c1)OCCCO2)c1cccc2ccccc12 (stereo not drawn),/,/,8,/,/,/
CC1(C)Cc2c(sc(NC(=O)COc3cccc4ccccc34)c2C#N)C(C)(C)N1,8.9µM*,-100*,-1,10µM*,5µM*,13µM*
CC1=C(/C=C/C(C)=C/C=C/C(C)=C/C(=O)O)C(C)(C)CCC1,5µM*!,51,-6,?,-4%,?
CCn1nc(C(=O)Nc2nc(-c3ccccn3)cs2)c2ccccc2c1=O,/,1,2,2.9µM*,/,3.3µM*
c1ccc(-c2ccc(Oc3nc(-c4ccccc4)cs3)cc2)cc1,/,/,-5,/,/,/
Cc1ccc(C2CCCN2C(=O)Nc2ccc(F)c(Cl)c2)cc1 (stereo not drawn),/,/,2,/,/,/
COc1ccc(N(Cc2cc3ccccc3[nH]c2=O)S(=O)(=O)c2ccc(C)cc2)cc1,-43%,-14,-10,?,2%,?
O=C(Oc1ccc2cc(-c3ccccc3)c(=O)oc2c1)C1CC1,/,/,8,/,/,/
